Data: article PMC4336329 (PLoS ONE, 2015)
The campaign covered roughly 310,000 compounds. About 14,000 (4.5%) showed an effect of 50% or more. The effect is printed as a negative number. This is one part of a sample in which strong results are shown more often than they occur.

The compounds below were run against human ether-à-go-go-related gene (hERG) potassium channel (human, UniProt Q12809) (assay: primary screen, population patch clamp on CHO cells stably expressing hERG; higher = less effect of the substance).
Sequence of human ether-à-go-go-related gene (hERG) potassium channel (Q12809 whole entry, looked up): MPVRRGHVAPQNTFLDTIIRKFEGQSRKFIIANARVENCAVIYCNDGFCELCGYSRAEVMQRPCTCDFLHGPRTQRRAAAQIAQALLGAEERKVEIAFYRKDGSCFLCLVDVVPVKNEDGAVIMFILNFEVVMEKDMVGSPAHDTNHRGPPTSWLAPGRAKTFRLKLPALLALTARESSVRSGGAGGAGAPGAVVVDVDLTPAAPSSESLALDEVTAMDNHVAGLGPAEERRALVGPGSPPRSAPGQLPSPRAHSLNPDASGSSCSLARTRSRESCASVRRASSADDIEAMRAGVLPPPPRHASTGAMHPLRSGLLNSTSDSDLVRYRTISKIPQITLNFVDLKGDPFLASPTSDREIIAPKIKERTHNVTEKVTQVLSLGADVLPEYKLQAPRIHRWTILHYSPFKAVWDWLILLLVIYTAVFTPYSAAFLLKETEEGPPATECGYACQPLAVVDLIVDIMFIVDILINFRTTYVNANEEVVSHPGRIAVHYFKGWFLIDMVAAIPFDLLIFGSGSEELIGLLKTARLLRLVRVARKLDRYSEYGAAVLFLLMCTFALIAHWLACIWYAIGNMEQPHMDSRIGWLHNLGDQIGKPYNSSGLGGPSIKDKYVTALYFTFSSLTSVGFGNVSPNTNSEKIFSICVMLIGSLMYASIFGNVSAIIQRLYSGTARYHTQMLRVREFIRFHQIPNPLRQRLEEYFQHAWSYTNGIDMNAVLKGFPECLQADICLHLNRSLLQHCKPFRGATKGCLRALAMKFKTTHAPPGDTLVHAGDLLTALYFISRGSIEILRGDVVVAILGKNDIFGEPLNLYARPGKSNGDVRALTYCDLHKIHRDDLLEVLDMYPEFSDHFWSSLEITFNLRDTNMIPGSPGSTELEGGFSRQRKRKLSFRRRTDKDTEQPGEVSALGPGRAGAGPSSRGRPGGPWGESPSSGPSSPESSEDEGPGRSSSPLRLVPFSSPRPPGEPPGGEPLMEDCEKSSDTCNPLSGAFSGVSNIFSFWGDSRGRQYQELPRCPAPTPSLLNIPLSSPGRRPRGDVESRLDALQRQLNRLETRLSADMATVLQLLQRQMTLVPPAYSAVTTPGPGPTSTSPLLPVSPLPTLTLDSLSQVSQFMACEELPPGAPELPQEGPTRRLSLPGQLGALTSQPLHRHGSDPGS
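Note: peak tail current of the secondary pulse compared with the same well before compound.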

SMILES	hERG current change (%, negative = inhibition) at 10uM [%]
NC(=O)c1cc([N+](=O)[O-])c(Cl)cc1NCc1cccnc1	-8.53
COc1ccc([N+](=O)[O-])cc1NC(=O)COC(=O)/C=C/c1ccco1	1.54
CC1(C)O[C@H]2CC(=O)OC[C@]23[C@H]2CC[C@@]4(C)[C@H](c5ccoc5)OC(=O)[C@H]5O[C@]54[C@]2(C)[C@@H](O)C[C@@H]13	17.1
CCOc1ccc(OCC)c(NC(=O)C2CCCN(S(=O)(=O)c3c(C)n[nH]c3C)C2)c1 (stereo not drawn)	8.8
CCN(CC)CCOc1ccc2nc(N(C)C)sc2c1.Cl	11.1
Cc1nc2cc(C(=O)N3CCc4ccccc43)ccc2n1-c1ccc(F)c(F)c1	-69.7
CN(C)/C=C1\C(=O)NN=C1C(F)(F)F	4.44
O=C1C2CCCN2C(c2ccc(Cl)cc2)N1c1ccccn1 (stereo not drawn)	-3.03
CSc1ncc(CN2CCN(C3CCCCC3)C(CCO)C2)cn1 (stereo not drawn)	-16.9
CCOc1cccc(OCCNC2CCCC2)c1.O=C(O)C(=O)O	5.28
COc1ccc(CC2(CO)CCN(Cc3cnn(-c4ccc(F)cc4)c3)CC2)cc1	-76.4
CCOC(=O)[C@@H](CCc1ccccc1)N[C@H](C)C(=O)N1[C@H](C(=O)O)C[C@@H]2CCC[C@@H]21	15.9
CC(=O)OC[C@H]1O[C@@H](n2ccc(=O)[nH]c2=S)C(OC(C)=O)C1OC(C)=O (stereo partly drawn)	-4.01
CCN(CC)c1ccc(NC(=O)COc2ccccc2C#N)cc1S(=O)(=O)Nc1ccc(OC)cc1	13
CCc1c(C)c2cc(Cl)c(O)c(CN(CC)CC)c2oc1=O	0.288
NS(=O)(=O)c1ccc2nc(NC(=O)CS(=O)(=O)c3ccccc3)sc2c1	26.8
O=S(=O)(c1ccccc1)c1nc(-c2ccccc2)oc1NCc1cccnc1	8.28
CC(=O)Nc1ccc(S(=O)(=O)Nc2c(NC3CCCCC3)c3ccccc3oc2=O)cc1	7.19
O=c1c2ccccc2nc2n1C(CBr)CS2 (stereo not drawn)	15.6
COc1ccc(NC(=O)Nc2cc(C)ccc2F)cc1	0.822
Cc1cc(C)n(-c2cc(N3CCN(C(=O)c4ccc(C(C)(C)C)cc4)CC3)ccc2[N+](=O)[O-])n1	-34.4
CCOc1ccc(NC(=O)c2ccccc2NC(=O)c2cccnc2)cc1	7.52
COc1ccc(-c2cc(=O)oc3cc(OCC(=O)NCCCn4ccnc4)ccc23)cc1	-65.4

SMILES	hERG current change (%, negative = inhibition) at 10uM [%]
O=C(Nc1ccc(Oc2ccccc2)nc1)C1CCCCN1Cc1ccc(O)cc1 (stereo not drawn)	-25.2
CCOc1ccc(C(=O)C[n+]2ccc(C(=O)NCCO)cc2)cc1.[Br-]	18.3
COc1cccc(CN2CCN(Cc3cc(OC)c(OC)c(OC)c3)CC2)c1OC.O=C(O)C(=O)O	-8.03
CN1CCN(NC(=O)c2ccc(Cl)c([N+](=O)[O-])c2)CC1	8.74
COC(=O)c1cccc(C(=O)N2CCC(CO)(CCc3ccccc3)CC2)c1	-13.6
CCN(CC)CCC(c1ccc2c(c1)OCO2)c1c(OC)cc(OC)c2c(-c3ccccc3)cc(=O)oc12 (stereo not drawn)	-65.4
COc1ccc2cc(CN(CCCN3CCOCC3)Cc3nnnn3C3CCCC3)c(=O)[nH]c2c1	-59.7
CCc1nnc2n1N=C(c1ccc([N+](=O)[O-])cc1)CS2	-65.5
Cc1ccc(C(C)C)c(OCC(O)CN2CCc3ccccc3C2)c1.Cl (stereo not drawn)	-65
COc1ccc2c(C)cc(N3CCN(Cc4ccccc4)CC3)nc2c1	-29.6
CSc1ccc(CNC(=O)C2CCC(=O)N(Cc3cccc(F)c3)C2)cc1 (stereo not drawn)	-62.4
Fc1ccc(N2CCN(Cc3nnc(-c4ccccc4)o3)CC2)cc1	-11.9
Cc1cccc(C)c1OCc1cc(C(=O)N2CCN(c3ccccc3)CC2C)no1 (stereo not drawn)	7.3
COc1ccc(C(=O)N2CCC(C(=O)Nc3ccc4c(c3)OCO4)CC2)cc1	-79.9
Cc1cccc2cc(CN(Cc3cccnc3)C(=S)NCCCN(C)C)c(=O)[nH]c12	3.93
Cc1occc1C(=O)NNC(=O)CN1C(=O)NC(C)(c2ccccc2)C1=O (stereo not drawn)	19.1
CC(C)Cc1ccc(C(C)C(=O)OCC(=O)c2c[nH]c3ccccc23)cc1 (stereo not drawn)	3.98
COc1cc(/C=C/C(=O)OCC(=O)N2CCN(C(=O)c3ccco3)CC2)ccc1O	2.55
COC(=O)C(NC(=O)CSc1nc(N)cc(=O)[nH]1)c1ccccc1 (stereo not drawn)	18.3
CC1CCC(C(C)C)C(OC(=O)Cn2c(-c3ccccc3)[n+](C)c3ccccc32)C1.[Cl-] (stereo not drawn)	-77.3
Cc1ccc(-c2c[n+](CC(=O)c3ccc(Br)cc3)c3n2CCCCC3)cc1.[Br-]	-61.4
CCCC12CN3CCN(CC(C3)/C1=N\NC(=O)c1ccc(C(C)(C)C)cc1)C2	-14.4
CC(C)CNC(=O)C(=O)NCCCN1CCOCC1	-61.6

SMILES	hERG current change (%, negative = inhibition) at 10uM [%]
CCOC(=O)c1c(C)n(C)c2ccc(O)c(CN(C)C)c12.O=C(O)C(=O)O	-6.82
COc1ccccc1N1CCN(C2CCCN(Cc3c(F)cccc3F)C2)CC1 (stereo not drawn)	-16.3
Cc1ccc(-n2cc(CN(C)Cc3nccn3C)c(-c3cccc(C)c3)n2)cc1	-16.1
Cc1ccc(NC2CCCN(C(=O)CCc3ccncc3)C2)cc1C (stereo not drawn)	-24.5
Cc1cccc(N2CCN(S(=O)(=O)c3ccc4c(c3)NC(=O)C(C)S4)CC2)c1C (stereo not drawn)	-2.54
COc1ccc([C@@H](C)NC(=O)c2ccc3oc(C(C)C)nc3c2)cc1	26.1
O=C(NCc1cccs1)c1nc2c(nnn2Cc2ccccc2Cl)c(=O)[nH]1	5.42
CC(C)N1C(=O)CCC1C(=O)NCCc1ccccc1 (stereo not drawn)	-6.11
CCCCn1c(N)c(N(CCC(C)C)C(=O)C(C)N2C(=O)c3ccccc3C2=O)c(=O)[nH]c1=O (stereo not drawn)	8.31
Cc1sc2ncn(CC(=O)NCCCC(=O)N3CCN(Cc4ccc5c(c4)OCO5)CC3)c(=O)c2c1C	-6.94
Cc1cc(C)cc(N2C(=O)CC(N3CCOCC3)C2=O)c1 (stereo not drawn)	14.9
COc1ccc(NC(=O)NCCN2CCc3ccccc3C2)cc1	-34.6
CCOC(=O)c1cc(-c2ccc(N3CCOCC3)cc2)nn1-c1ccccc1	-48.9
CCCNc1nc2c(c(=O)n(C)c(=O)n2C)n1Cc1ccc(F)cc1	-12.8
CCN1CCN(C(=S)c2ccc(-c3ccccc3)cc2)CC1	-15.4
Cc1ccc(SC[C@H](Cc2ccccc2)N2CCN(CCc3ccccc3)CCC2=O)cc1	-17.9
Cn1nnc(NC(=O)/C=C/c2ccco2)n1	8.33
O=C(Cn1[nH]c(=O)c2ccccc2c1=O)NC1CCN(Cc2ccccc2)CC1	0.791
COc1ccc(NC(=O)c2cccc(F)c2)cc1Cl	1.72
CCC(C)NC(=O)C1CCN(c2nc(OC)nc(OC)n2)CC1 (stereo not drawn)	-4.66
COc1ccc(-c2nc3ccccc3c(=O)n2CCCn2ccnc2)cc1	-49
CCn1c(SCC(=O)N/N=C/C=C\c2ccccc2[N+](=O)[O-])nnc1-c1ccccc1	-67
O=C(COC(=O)c1ccccc1C(=O)N1CCN(c2ccccc2)CC1)Nc1ccccc1	-25.8

SMILES	hERG current change (%, negative = inhibition) at 10uM [%]
CN1CC2(C(=O)c3ccccc3)CN(C)CC(C(=O)c3ccccc3)(C1)C2	-53
Cc1cc(C)c(S(=O)(=O)NCc2cn3ccccc3n2)c(C)c1	4.96
COc1cc(NC(=O)C23CC4CC(C2)CC(n2cnc([N+](=O)[O-])n2)(C4)C3)cc(OC)c1	-66.7
CCOC(=O)c1cc(-c2ccccc2)nn1CC1CC(c2cccnc2)=NO1 (stereo not drawn)	3.47
c1ccc(CCNc2ncnc3c2cnn3-c2ccccc2)cc1	-40.5
CCn1ccnc1CNCc1ccc(OCC(O)CN(C)Cc2ccccc2)cc1 (stereo not drawn)	-11.7
CCOC(=O)c1c(-c2ccc(OC)cc2)oc2ccc(OC(=O)N(C)C)cc12	10.1
CCN1CCN(c2nc(Nc3ccccc3F)nc(N)c2[N+](=O)[O-])CC1	-56.6
O=S(=O)(c1ccccc1)c1nc(-c2ccccc2)oc1N1CCCC1	8.44
COc1ccc(-c2nc(CNS(=O)(=O)c3ccc(OC)c(OC)c3)cs2)cc1	-1.76
CCC(C)NCCC(=O)Nc1ccc(Cl)c(S(=O)(=O)Nc2ccc(Cl)cc2)c1 (stereo not drawn)	-53.6
Cn1c(=O)[nH]c(=O)c2c1nc(CN(Cc1ccccc1)Cc1ccccc1)n2CCN1CCOCC1	-16.6
Cc1ccc(C(=O)N/C(=C\c2sccc2C)C(=O)NCCCN2CCOCC2)cc1	-17.7
CCc1ccccc1NC(=O)c1ccc(NS(C)(=O)=O)cc1	-42.1
O=C(CSc1nnc(-c2cccnc2)n1Cc1ccco1)c1ccccc1	-10.3
O=C(CSc1nnc(Cn2nnc(-c3ccccc3)n2)n1-c1ccccc1)Nc1ccc(F)cc1	3.55
COc1cccc(CN2CCN(Cc3ccc(OC)c(OC)c3)CC2CCO)c1 (stereo not drawn)	-27.2
CN(C)C(=O)N1CCNCC1.Cl	12.8
CCCCS(=O)CC(CS(=O)CCCC)OC(=O)c1ccccc1 (stereo not drawn)	-35.2
CS(=O)(=O)c1ccc(-c2cccc(NC(=O)c3ccc(Br)o3)c2)nn1	3.74
Cl.OC(CN1C2=NCCCN2c2ccccc21)c1ccc(Br)cc1 (stereo not drawn)	-83.9
